# Shiga inhibitor = A qHTS for Small Molecule Inhibitors of Shiga Toxin; Vero cells, Shiga toxin protein synthesis inhibition reporter; inhibition, % at 38.7 µM; hit rate 9.2% among 290,000; AID 2315, 2010; in the data active = inhibition mostly above about 28%, no sharp cut-off; inactive = mostly below about 43%; also: 0% is about no effect
# SARS PLpro yeast = qHTS of Yeast-based Assay for SARS-CoV PLP; Potency, µM (series often up to 32.9 µM), inactives show top-dose activity, positive = growth rescue, most hits filed as activators; S. cerevisiae expressing SARS-CoV PLpro, growth rescue; AID 485353, 2010; hit rate 0.19% among 330,000; also: potency is read from the fitted curve at half-maximal effect; 0% is about no effect; nearly all actives have a fitted effect of over 55% in size
# NS1 inh = qHTS Assay for Inhibitors of Influenza NS1 Protein Function; Potency, µM (top dose mostly 46.1 µM), inactives show at the highest dose activity, positive = more growth; hit rate 0.4% among 270,000; also: potency is read from the fitted curve at half-maximal effect; actives are rising curves; nearly all actives have a fitted effect of over 50% in size
#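 Read-out: OD600 growth recovery of NS1-expressing budding yeast. Cells grown overnight at 30C in -URA glucose medium, washed, resuspended and diluted 1:100 in 2% galactose assay medium, pH 6.0. Same strain lacking NS1 served as positive control.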
# Cycloheximide cs = Cycloheximide Counterscreen for Small Molecule Inhibitors of Shiga Toxin; max response, %; hit rate 12% among 300,000; cell reporter, cycloheximide protein synthesis inhibition counterscreen; in the data active = max response mostly above about 13%, no sharp cut-off; inactive = mostly below about 14%; also: read at 38.3 µM for the half of the compounds with a filed dose; 0% is about no effect
# Active calls of the source: *; u = inconclusive; x = no result shown. Rows were chosen to be rich in hits. Some 12% of all compounds tested hit in one or more screens of this group. Unless noted, calls follow the shape of the full dose curve.
SMILES,Shiga inhibitor,SARS PLpro yeast,NS1 inh,Cycloheximide cs
COc1ccc(NC(=O)CCNS(=O)(=O)c2ccccc2F)cc1S(N)(=O)=O,24,-2%,11%,-3
COC(=O)c1ccc(NC(=O)c2ccc3c(c2)NC(=O)C2CCCN32)cc1 (centres undefined),x,4%,x,x
CC1CCN(c2nc(-c3cccnc3)nc3scc(-c4ccccc4)c23)CC1,12,7%,11%,-3
COCc1cc(=O)n2c([nH]c3ccccc32)c1C#N,-16,-2%,-3%,6
Cc1nn(-c2cccc([N+](=O)[O-])c2)c(N)c1-c1ccccc1,73*,-3%,x,39*
COc1ccc2nc3c(cc2c1)c(NC(=O)c1cccs1)nn3CC(C)C,88*,-9%,x,19*
O=C(NCc1nc2ccccc2[nH]1)C1=C[C@H](c2ccccc2)C[C@H](OCc2ccc(CO)cc2)O1,29,1%,6%,15*
O=C(NCCc1ccccc1)C(=O)c1c[nH]c2ccccc12,61*,5%,14%,40*
COc1ccc(C2Nc3ccccc3C(=O)N2Cc2ccco2)cc1COc1ccc(F)cc1 (centres undefined),40*,14%,u,60*
COc1ccc(/C=C/C=C2\NC(=S)NC2=O)cc1,33,-1%,x,20
O=C(NNC1=C(C(=O)C(F)(F)F)CCC1)c1cccnc1,50,2%,-1%,38*
CC(C)c1ccc(O)c(N)c1,67*,-4%,24%,30*
O=[N+]([O-])c1ccc(N2CCN(c3ccccn3)CC2)c(Cl)c1,59*,-3%,-10%,22
COc1ccccc1C(=O)COC(=O)c1ccccc1O,95*,-10%,x,31*
COC(=O)c1c(NC(=O)CN2C(=O)C(=O)N(CC(C)C)C2=O)sc2c1CCCCC2,-8,-10%,-9%,-8
CCOc1ccccc1OCCCOc1ccc(C)cc1Cl,62*,-17%,-4%,23*
O=C(CCC(=O)c1ccc[nH]1)c1ccc(Cl)cc1,100*,-3%,-22%,46*
N=C(N)SCc1cccc(-c2nc3ccccc3c(=O)o2)c1,x,x,0%,x
Cc1cc(C)c(C#N)c(OCC(=O)c2ccc(Br)cc2)n1,-11,-3%,-9%,9
O=C(CSc1ncccc1C(=O)O)c1ccc2ccccc2c1,100*,0%,0%,45*
CCCC(c1nnnn1CCOC)N1CCN(c2nc3ccccc3s2)CC1 (centres undefined),14,-3%,x,4
CC(NC(=O)N1CCN(c2ccccc2F)CC1)c1ccc(F)c(F)c1 (centres undefined),-9,-4%,-11%,4
Nc1ccc(Nc2ccccc2)c(Cl)c1,52*,-12%,-73%,27*
O=C(COc1ccccc1F)NCC(c1ccco1)N1CCCC1 (centres undefined),7,0%,x,1
O=C(Cc1cccc2ccccc12)N/N=C/c1ccc(Sc2cccc3cccnc23)o1,-10,3%,21%,-1
SMILES,Shiga inhibitor,SARS PLpro yeast,NS1 inh,Cycloheximide cs
COc1cccc(/C=C/C(=O)OCC(=O)Nc2cccc(S(=O)(=O)N3CCOCC3)c2)c1OC,31,0%,x,13
COCC(=O)NNC(=O)c1ccccc1OC,20,0%,-1%,11
COc1cc(SC)ccc1C(=O)Nc1ccccn1,46,-14%,-76%,34*
COc1ccc(C2Nc3ccccc3C(=O)N2Cc2ccccc2)cc1 (centres undefined),-9,1%,7%,-2
Cc1cccc(C(=O)NC2CCN(S(=O)(=O)c3ccccc3)CC2)c1,-22,0%,-1%,-4
COc1ccc(OC)c(C2NC(=S)NC3=C2N2CCC3CC2)c1 (centres undefined),-4,-1%,2%,1
Cc1ccc(-c2csc(NC(=O)CN3CCC(C(N)=O)CC3)n2)cc1,x,2%,-5%,8
Oc1ccc(Br)cc1C1C=C(c2ccc3c(c2)OCO3)NC(c2c(F)cccc2Cl)N1 (centres undefined),82*,x,x,46*
CCOC(=O)N1CCN(C(=S)NC(=O)c2ccc(F)cc2)CC1,-6,1%,0%,-3
CC(=O)Nc1ccc(C(=O)N/N=C/c2ccncc2)cc1,-6,-13%,x,2
COc1ccccc1N1CCN(C(=O)CSc2nc3ccccc3o2)CC1,111*,-12%,-68%,41*
CCC(N=c1cc(-c2ccc(OC)cc2)oc2ccc(C)cc12)C(=O)O (centres undefined),77*,-8%,-11%,82*
O=C(COc1ccc(F)cc1)c1c(O)cc(O)cc1O,119*,1%,u,48*
CC(C)c1ccc(Nc2ncccc2C(=O)O)cc1,15,-2%,-7%,43*
CCC(CC)NC(=O)c1oc2ccccc2c1COc1ccccc1,25,26%,15%,8.4*
Cc1ccc(Nc2nnc(-c3ccncc3)s2)c(Br)c1,26,-91%,-40%,27*
O=C(CSc1nncn1-c1cccnc1)Nc1ccccc1C(F)(F)F,29,6%,6%,4
CCCC(=O)Nc1nc2ccc(C(=O)OCC)cc2s1,73*,-5%,1%,26*
CCc1ccc2nc(NC(=O)c3ccc(N4C(=O)CCC4=O)cc3)sc2c1,38*,0%,7%,22*
Oc1ccc2ccccc2c1C=NC1CCCCC1,28,-6%,x,24
Cc1ccsc1/C=N/NC(=O)C(N)=O,73,-1%,x,35*
CCN(CC)C(=O)CSc1nnc(CSc2ncccn2)n1C,-10,3%,3%,-6
CCOC(=O)c1c(NC(=O)COC(=O)CNC(=O)c2ccco2)sc(C(C)=O)c1C,-13,-6%,-5%,-1
O=C(Nc1cccc(NC(=O)c2ccc(F)cc2)c1)c1ccc(F)cc1,-4,-1%,7%,-3
Cc1ccc2[nH]c3c(c2c1)CC/C(=C/c1ccccc1)C3=O,32,1%,0%,23*
SMILES,Shiga inhibitor,SARS PLpro yeast,NS1 inh,Cycloheximide cs
CCc1c(C)nc(SCC(=O)N2CCc3ccccc32)[nH]c1=O,-23,8%,u,0
CN(C)C(=O)COC(=O)/C=C/c1ccccc1[N+](=O)[O-],45,-1%,-3%,-1
O=c1c(Br)c(N2CCCC2)cnn1-c1ccccc1,81*,15%,1%,47*
CN(C)c1ccc(/C=C(\Cl)c2nc3ccccc3s2)cc1,79*,-34%,26%,66*
COc1ccc(-n2c(O)c(/C=N/NS(=O)(=O)c3cc(C)ccc3C)c3ccccc3c2=O)cc1OC,-5,-5%,28%,-3
Cn1cc(CC(=O)NCCN2CCOCC2)c2ccccc21,12,-6%,x,-6
CCCc1nc2oc3ccccc3c(=O)c2c(=O)n1-c1ccccc1,55*,-4%,-3%,33*
